Pf growth 48h = Primary qHTS for delayed death inhibitors of the malarial parasite plastid, 48 hour incubation; P. falciparum luciferase growth in erythrocytes, 48 h; Potency, µM (titrated, usually from 28.7 µM), most hits filed as inhibitors; actives 5.9% (n = 310,000)
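Luciferase-expressing P. falciparum in infected erythrocytes (2% hematocrit, 0.1% parasitemia final) in RPMI 1640/0.5% Albumax were exposed to compound for 48 hours at 37 C, 5% CO2; growth read as luminescence.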
NS1 inh = qHTS Assay for Inhibitors of Influenza NS1 Protein Function. Potency, µM (top dose mostly 46.1 µM). actives 0.4% (n = 270,000); calls by dose curve; further: actives are rising curves; nearly all actives have a fitted effect of over 50% in size
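S. cerevisiae expressing influenza A NS1, grown in glucose, washed, then diluted 1:100 into pH 6.0 -URA galactose medium with 23 nl compound. Growth recovery read as OD600; NS1-free strain serves as control.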
SARS PLpro yeast = qHTS of Yeast-based Assay for SARS-CoV PLP | S. cerevisiae expressing SARS-CoV PLpro, growth rescue | Potency, µM (doses to about 32.9 µM), usual class: activators | actives 0.19% (n = 330,000); calls by dose curve; further: nearly all actives have a fitted effect of over 55% in size
Pf growth 96h = Primary qHTS for delayed death inhibitors of the malarial parasite plastid, 96 hour incubation; P. falciparum luciferase reporter growth, 96 h; Potency, µM (top dose mostly 28.7 µM), most hits filed as inhibitors; actives 6.9% (n = 320,000); AID 504834, 2011
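Compounds incubated with erythrocytes infected by luciferase-expressing P. falciparum (2% hematocrit, 0.05% parasitemia final) for 96 hours, 37 C in 5% CO2. Growth inhibition scored as decreased luciferase luminescence.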
Each line names hits and unclear results; the compound was inactive in the other large screens. Shown are actives, neighbours in structure and some others; about 10% of the full set was active somewhere. Unless noted, the call rests on the fitted dose curve; in most records, active means well fitted inhibition curve with a large enough effect; inconclusive means small, poorly fitted or top-dose-only effect, or another doubt; inactive means no such curve, though single readings can be large or run the other way.

Cc1ccc2[nH]cc(/C=C/c3cc[n+](C)cc3)c2c1	Pf growth 96h inconclusive
O=C(CCC1CCN(Cc2ccc(Cl)cc2)CC1)NC1CC1	Pf growth 96h 1µM
CCN(CC)NC(=O)Nc1ccccc1	none
N=c1c(S(=O)(=O)c2ccccc2)cc2c(=O)n3ccccc3nc2n1Cc1ccco1	none (no result: Pf growth 48h, Pf growth 96h)
COc1cc(C)c(Cl)cc1S(=O)(=O)NCc1ccccn1	none
CC1CN=C(Nc2ccc(N(C)C)cc2)S1 (configuration not stated)	Pf growth 96h 2.1µM
Cc1ccc(Cn2c(=O)c3ccccc3n3nc(C)cc23)cc1	Pf growth 48h inconclusive, Pf growth 96h inconclusive
CCCNC(=O)C(Cc1ccccc1)NC(=O)c1ccccn1 (configuration not stated)	none (no result: NS1 inh)
O=S(=O)(c1ccc(Cl)cc1)c1snnc1-c1ccccc1	Pf growth 96h inconclusive (no result: Pf growth 48h)
CC(=O)c1ccc(NC(=S)N(C)C2CCN(C)CC2)cc1	Pf growth 96h 2.1µM
O=C(Nc1ccccc1)NN(C(=O)CCl)c1ccccc1	Pf growth 48h 13µM, Pf growth 96h inconclusive
O=[N+]([O-])c1cccc2c([As](=O)(O)O)cccc12	Pf growth 48h 0.74µM, Pf growth 96h 0.47µM
CN(C)c1nc(N/N=C/c2ccccc2O)nc(Nc2ccc(F)cc2)n1	Pf growth 48h 3.7µM (no result: NS1 inh)
COc1ccc(CCN(CC(=O)NCc2ccc(F)cc2)C(=O)c2snc(C(N)=O)c2N)cc1OC	none
N=c1c2c(-c3ccccc3)c(-c3ccccc3)n(Cc3ccco3)c2ncn1Cc1ccco1	Pf growth 48h 3.7µM, Pf growth 96h inconclusive
CCn1c(=O)c(=O)[nH]c2cc(C(=O)NCc3ccc(F)cc3)ccc21	none
O=C1Nc2ccc(Br)cc2C1(O)c1ccc(F)cc1 (configuration not stated)	Pf growth 48h inconclusive
Clc1ccc(CN2CCC(Cc3ccccc3)CC2)cc1	Pf growth 96h 8.3µM
O=C1CC(O)(c2ccccc2)C(c2ccccc2)=C1c1ccccc1 (configuration not stated)	Pf growth 48h 10µM, Pf growth 96h 12µM (no result: NS1 inh)
COc1ccc(OC2C(=O)N(CCc3ccc(OC)c(OC)c3)C2c2ccc3c(c2)OCO3)cc1 (configuration not stated)	Pf growth 48h inconclusive, Pf growth 96h inconclusive
CCC1C(c2ccccc2)NC(c2ccccc2)CC1(O)c1ccc(F)cc1 (configuration not stated)	Pf growth 48h 10µM, Pf growth 96h inconclusive
CCC(c1nnc(SCC(=O)Nc2ccc(C(=O)N(C)C)cc2)n1Cc1ccccc1)N(C)C (configuration not stated)	none
Cc1c(N=Cc2c(O)n(Cc3ccco3)c(=O)[nH]c2=O)c(=O)n(-c2ccccc2)n1C	Pf growth 96h inconclusive
CCC(C)n1c(SCC(=O)/C(C#N)=C(\C)N)nc2ccccc2c1=O (configuration not stated)	Pf growth 96h 9.28µM
CCC(CO)[n+]1c(C)cc(/C=C2\Sc3ccccc3N2Cc2ccccc2)cc1C (configuration not stated)	Pf growth 48h 0.37µM, Pf growth 96h inconclusive
Cc1nc(CSc2ccc(Br)cc2)cs1	none
CCCC(=O)NC(c1ccccc1)c1ccc2cccnc2c1O (configuration not stated)	Pf growth 48h 2.3µM, SARS PLpro yeast inconclusive, Pf growth 96h inconclusive
Cc1cc(OCC(O)CN2C(C)CCCC2C)ccc1C(C)C (configuration not stated)	Pf growth 48h 9.3µM, Pf growth 96h inconclusive
Cc1cc(OCCCCCNCCO)cc(C)c1Cl	Pf growth 96h 13.1µM (no result: Pf growth 48h)
O=C(CCl)Nc1cccc(-c2cnc3ccccc3n2)c1	Pf growth 48h 1µM, SARS PLpro yeast inconclusive (no result: Pf growth 96h)
CC(=O)N1CCc2c(sc3c2c(=O)n(-c2ccccc2)c(=O)n3Cc2ccccc2Cl)C1	Pf growth 48h inconclusive, Pf growth 96h 12µM
CC(C)(C)[C@@H]1C=C(C(=O)N2CCN(Cc3ccccc3)CC2)O[C@H](OCc2ccc(CO)cc2)C1	Pf growth 48h inconclusive, Pf growth 96h 15µM
S=C(NCCNCc1ccccc1)NC1CCCCC1	Pf growth 48h inconclusive, Pf growth 96h 4.7µM (no result: NS1 inh)
Cc1cc2c(cc1Cl)N(C(=O)Nc1ccnc3ccccc13)CC2	none (no result: Pf growth 48h, SARS PLpro yeast, Pf growth 96h)
CCN(CC)c1ccc(NC(=O)c2ccc(=O)[nH]c2)cc1S(=O)(=O)Nc1ccccc1OC	Pf growth 48h 10µM, Pf growth 96h 6.6µM (no result: NS1 inh)
CCOc1cc(/C=N/NC(=O)CCn2nc(C)cc2C)ccc1O	none
COc1ccc2c(C=O)c[nH]c2c1	Pf growth 96h 8.3µM
CCN(CC)CCNCc1ccc(Br)cc1OCC(=O)NCc1ccccc1	Pf growth 48h inconclusive
Cc1c(C(=O)Nc2ccc(Cl)cc2)c2ccccn2c1CCc1ccncc1	Pf growth 48h inconclusive, Pf growth 96h 9.3µM
CCN(C(=O)c1cn(C)c(=O)c2cc(OC)c(OC)cc12)c1ccccc1C	none (no result: Pf growth 96h)
CC1Cc2cc(S(=O)(=O)N3CCC(C(N)=O)CC3)ccc2N1C(=O)C1CC1 (configuration not stated)	Pf growth 96h 12µM
CC(C)[C@@]1(NC(=O)[C@H]2CC3c4cccc5[nH]cc(c45)C[C@H]3N(C)C2)O[C@@]2(O)C3CCCN3C(=O)[C@@H](Cc3ccccc3)N2C1=O (some centres not stated)	Pf growth 48h 1.5µM, Pf growth 96h 8.5µM (no result: NS1 inh, SARS PLpro yeast)
Nn1c(=O)c2ccccc2n2c(SCc3ccc(C(F)(F)F)cc3)nnc12	Pf growth 96h inconclusive (no result: Pf growth 48h)
CC(C)(C)c1cc(C(=O)NNC(=O)c2ccc(Cl)cc2)no1	none
Cn1nnnc1Sc1ncnc2scc(-c3ccccc3C(F)(F)F)c12	Pf growth 48h 13.1µM, Pf growth 96h 7.38µM (no result: NS1 inh)
CCCCCCn1c(=O)c(C(=O)Nc2nc(CC(=O)OCC)cs2)c(O)c2ccccc21	Pf growth 48h 11.7µM
CCCCCCCCCn1ccc(=N)cc1	Pf growth 48h 0.17µM, Pf growth 96h inconclusive
Cn1c(=O)n(CCCO)c(=O)c2c1nc1n2CCCN1Cc1ccccc1	none
CN(C)[C@H]1C(=O)C(C(N)=O)=C(O)[C@]2(O)C(=O)C3=C(O)c4c(O)cccc4[C@@](C)(O)[C@H]3C[C@@H]12	Pf growth 48h 5.7µM, Pf growth 96h 0.72µM (no result: NS1 inh, SARS PLpro yeast)
CCN(CC)S(=O)(=O)c1ccc(OC)c(NC(=O)CSCc2c(C)noc2C)c1	none (no result: Pf growth 48h, NS1 inh, Pf growth 96h)
O=C(CN1C(=O)c2ccccc2S1(=O)=O)c1ccccc1	none (no result: Pf growth 96h)
O=C(N/N=C/c1ccc(F)cc1)c1cc(-c2ccc3c(c2)OCO3)n[nH]1	none
COc1ccc(NC2CCCN(C(=O)CN3C(=O)c4ccccc4C3=O)C2)cc1OC (configuration not stated)	none
